# Molecular target: AgAbp1
# Test: SPOT peptide array binding signal intensity (averaged, normalized) (arbitrary units (background-subtracted, floor 0; scale differs between SH3 domains)); higher = stronger binding of the SH3 domain to the peptide
# Description: (§1)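 GST-tagged SH3 domains from S. cerevisiae (Sc), A. gossypii (Ag), C. albicans (Ca) and S. pombe (Sp) were incubated at 10 ug/ml overnight at 4 C on cellulose SPOT membranes carrying 292 synthetic 15-mer peptides mined from the S. cerevisiae proteome (cysteines replaced by serines). Binding was detected with anti-GST antibody, HRP secondary and chemiluminescence, quantified with Genespotter, and reported as normalized spot intensities averaged over biological replicates.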
row,Binder,SPOT peptide array binding signal intensity
1,NILKRRPLKLEAPSK,27.5
2,VRTRRRPPPPPIPST,28.5

# Molecular target: AgBbc1
# Test: as above
# Description: as §1
row,Binder,SPOT peptide array binding signal intensity
1,NILKRRPLKLEAPSK,0.25
2,VRTRRRPPPPPIPST,892

# Molecular target: AgBem1-D1
# Test: as above
# Description: as §1
row,Binder,SPOT peptide array binding signal intensity
1,NILKRRPLKLEAPSK,65
2,VRTRRRPPPPPIPST,472

# Molecular target: AgBzz1-D1
# Test: as above
# Description: as §1
row,Binder,SPOT peptide array binding signal intensity
1,NILKRRPLKLEAPSK,14
2,VRTRRRPPPPPIPST,3600

# Molecular target: AgBzz1-D2
# Test: as above
# Description: as §1
row,Binder,SPOT peptide array binding signal intensity
1,NILKRRPLKLEAPSK,8
2,VRTRRRPPPPPIPST,940

# Molecular target: AgCyk3
# Test: as above
# Description: as §1
row,Binder,SPOT peptide array binding signal intensity
1,NILKRRPLKLEAPSK,≤ 0
2,VRTRRRPPPPPIPST,2

# Molecular target: AgFus1
# Test: as above
# Description: as §1
row,Binder,SPOT peptide array binding signal intensity
1,NILKRRPLKLEAPSK,77
2,VRTRRRPPPPPIPST,30

# Molecular target: AgHof1
# Test: as above
# Description: as §1
row,Binder,SPOT peptide array binding signal intensity
1,NILKRRPLKLEAPSK,1.25
2,VRTRRRPPPPPIPST,258

# Molecular target: AgHse1
# Test: as above
# Description: as §1
row,Binder,SPOT peptide array binding signal intensity
1,NILKRRPLKLEAPSK,1740
2,VRTRRRPPPPPIPST,29

# Molecular target: AgLsb1
# Test: as above
# Description: as §1
row,Binder,SPOT peptide array binding signal intensity
1,NILKRRPLKLEAPSK,0.5
2,VRTRRRPPPPPIPST,91.8

# Molecular target: AgLsb4
# Test: as above
# Description: as §1
row,Binder,SPOT peptide array binding signal intensity
1,NILKRRPLKLEAPSK,41
2,VRTRRRPPPPPIPST,44.5

# Molecular target: AgMyo5
# Test: as above
# Description: as §1
row,Binder,SPOT peptide array binding signal intensity
1,NILKRRPLKLEAPSK,≤ 0
2,VRTRRRPPPPPIPST,274

# Molecular target: AgNbp2
# Test: as above
# Description: as §1
row,Binder,SPOT peptide array binding signal intensity
1,NILKRRPLKLEAPSK,32
2,VRTRRRPPPPPIPST,840

# Molecular target: AgRvs167
# Test: as above
# Description: as §1
row,Binder,SPOT peptide array binding signal intensity
1,NILKRRPLKLEAPSK,4.5
2,VRTRRRPPPPPIPST,5.5

# Molecular target: AgSho1
# Test: as above
# Description: as §1
row,Binder,SPOT peptide array binding signal intensity
1,NILKRRPLKLEAPSK,≤ 0
2,VRTRRRPPPPPIPST,≤ 0

# Molecular target: AgSla1-D1-D2
# Test: as above
# Description: as §1
row,Binder,SPOT peptide array binding signal intensity
1,NILKRRPLKLEAPSK,7
2,VRTRRRPPPPPIPST,20

# Molecular target: AgSla1-D3
# Test: as above
# Description: as §1
row,Binder,SPOT peptide array binding signal intensity
1,NILKRRPLKLEAPSK,≤ 0
2,VRTRRRPPPPPIPST,346

# Molecular target: CaAbp1-D1
# Test: as above
# Description: as §1
row,Binder,SPOT peptide array binding signal intensity
1,NILKRRPLKLEAPSK,478
2,VRTRRRPPPPPIPST,61

# Molecular target: CaAbp1-D2
# Test: as above
# Description: as §1
row,Binder,SPOT peptide array binding signal intensity
1,NILKRRPLKLEAPSK,96
2,VRTRRRPPPPPIPST,55

# Molecular target: CaBbc1
# Test: as above
# Description: as §1
row,Binder,SPOT peptide array binding signal intensity
1,NILKRRPLKLEAPSK,1.25
2,VRTRRRPPPPPIPST,1060

# Molecular target: CaBem1-D1
# Test: as above
# Description: as §1
row,Binder,SPOT peptide array binding signal intensity
1,NILKRRPLKLEAPSK,≤ 0
2,VRTRRRPPPPPIPST,165

# Molecular target: CaBzz1-D1
# Test: as above
# Description: as §1
row,Binder,SPOT peptide array binding signal intensity
1,NILKRRPLKLEAPSK,≤ 0
2,VRTRRRPPPPPIPST,6060

# Molecular target: CaBzz1-D2
# Test: as above
# Description: as §1
row,Binder,SPOT peptide array binding signal intensity
1,NILKRRPLKLEAPSK,14
2,VRTRRRPPPPPIPST,3990

# Molecular target: CaCyk3
# Test: as above
# Description: as §1
row,Binder,SPOT peptide array binding signal intensity
1,NILKRRPLKLEAPSK,8
2,VRTRRRPPPPPIPST,108

# Molecular target: CaFus1
# Test: as above
# Description: as §1
row,Binder,SPOT peptide array binding signal intensity
1,NILKRRPLKLEAPSK,534
2,VRTRRRPPPPPIPST,7.5

# Molecular target: CaHof1
# Test: as above
# Description: as §1
row,Binder,SPOT peptide array binding signal intensity
1,NILKRRPLKLEAPSK,0.25
2,VRTRRRPPPPPIPST,≤ 0

# Molecular target: CaHse1
# Test: as above
# Description: as §1
row,Binder,SPOT peptide array binding signal intensity
1,NILKRRPLKLEAPSK,27.5
2,VRTRRRPPPPPIPST,13.8

# Molecular target: CaLsb1
# Test: as above
# Description: as §1
row,Binder,SPOT peptide array binding signal intensity
1,NILKRRPLKLEAPSK,≤ 0
2,VRTRRRPPPPPIPST,≤ 0

# Molecular target: CaLsb4
# Test: as above
# Description: as §1
row,Binder,SPOT peptide array binding signal intensity
1,NILKRRPLKLEAPSK,≤ 0
2,VRTRRRPPPPPIPST,176

# Molecular target: CaMyo5
# Test: as above
# Description: as §1
row,Binder,SPOT peptide array binding signal intensity
1,NILKRRPLKLEAPSK,1.5
2,VRTRRRPPPPPIPST,13

# Molecular target: CaNbp2
# Test: as above
# Description: as §1
row,Binder,SPOT peptide array binding signal intensity
1,VRTRRRPPPPPIPST,610

# Molecular target: CaRvs167
# Test: as above
# Description: as §1
row,Binder,SPOT peptide array binding signal intensity
1,VRTRRRPPPPPIPST,48.5

# Molecular target: CaRvs167-3
# Test: as above
# Description: as §1
row,Binder,SPOT peptide array binding signal intensity
1,VRTRRRPPPPPIPST,2

# Molecular target: CaSho1
# Test: as above
# Description: as §1
row,Binder,SPOT peptide array binding signal intensity
1,VRTRRRPPPPPIPST,25.5

# Molecular target: CaSla1-D1-D2
# Test: as above
# Description: as §1
row,Binder,SPOT peptide array binding signal intensity
1,VRTRRRPPPPPIPST,2380

# Molecular target: CaSla1-D3
# Test: as above
# Description: as §1
row,Binder,SPOT peptide array binding signal intensity
1,VRTRRRPPPPPIPST,296

# Molecular target: ScAbp1
# Test: as above
# Description: as §1
row,Binder,SPOT peptide array binding signal intensity
1,VRTRRRPPPPPIPST,19

# Molecular target: ScBbc1
# Test: as above
# Description: as §1
row,Binder,SPOT peptide array binding signal intensity
1,VRTRRRPPPPPIPST,358

# Molecular target: ScBem1-D1
# Test: as above
# Description: as §1
row,Binder,SPOT peptide array binding signal intensity
1,VRTRRRPPPPPIPST,46

# Molecular target: ScBzz1-D1
# Test: as above
# Description: as §1
row,Binder,SPOT peptide array binding signal intensity
1,VRTRRRPPPPPIPST,1430

# Molecular target: ScBzz1-D2
# Test: as above
# Description: as §1
row,Binder,SPOT peptide array binding signal intensity
1,VRTRRRPPPPPIPST,210

# Molecular target: ScCyk3
# Test: as above
# Description: as §1
row,Binder,SPOT peptide array binding signal intensity
1,VRTRRRPPPPPIPST,20.5

# Molecular target: ScFus1
# Test: as above
# Description: as §1
row,Binder,SPOT peptide array binding signal intensity
1,VRTRRRPPPPPIPST,10

# Molecular target: ScHof1
# Test: as above
# Description: as §1
row,Binder,SPOT peptide array binding signal intensity
1,VRTRRRPPPPPIPST,0.75

# Molecular target: ScHse1
# Test: as above
# Description: as §1
row,Binder,SPOT peptide array binding signal intensity
1,VRTRRRPPPPPIPST,186

# Molecular target: ScLsb1
# Test: as above
# Description: as §1
row,Binder,SPOT peptide array binding signal intensity
1,VRTRRRPPPPPIPST,96.8

# Molecular target: ScLsb2
# Test: as above
# Description: as §1
row,Binder,SPOT peptide array binding signal intensity
1,VRTRRRPPPPPIPST,144

# Molecular target: ScLsb3
# Test: as above
# Description: as §1
row,Binder,SPOT peptide array binding signal intensity
1,VRTRRRPPPPPIPST,584

# Molecular target: ScLsb4
# Test: as above
# Description: as §1
row,Binder,SPOT peptide array binding signal intensity
1,VRTRRRPPPPPIPST,23.5

# Molecular target: ScMyo3
# Test: as above
# Description: as §1
row,Binder,SPOT peptide array binding signal intensity
1,VRTRRRPPPPPIPST,851

# Molecular target: ScMyo5
# Test: as above
# Description: as §1
row,Binder,SPOT peptide array binding signal intensity
1,VRTRRRPPPPPIPST,892

# Molecular target: ScNbp2
# Test: as above
# Description: as §1
row,Binder,SPOT peptide array binding signal intensity
1,VRTRRRPPPPPIPST,1260

# Molecular target: ScPex13
# Test: as above
# Description: as §1
row,Binder,SPOT peptide array binding signal intensity
1,VRTRRRPPPPPIPST,269

# Molecular target: ScRvs167
# Test: as above
# Description: as §1
row,Binder,SPOT peptide array binding signal intensity
1,VRTRRRPPPPPIPST,624

# Molecular target: ScSho1
# Test: as above
# Description: as §1
row,Binder,SPOT peptide array binding signal intensity
1,VRTRRRPPPPPIPST,141

# Molecular target: ScSla1-D1-D2
# Test: as above
# Description: as §1
row,Binder,SPOT peptide array binding signal intensity
1,VRTRRRPPPPPIPST,3390

# Molecular target: ScSla1-D3
# Test: as above
# Description: as §1
row,Binder,SPOT peptide array binding signal intensity
1,VRTRRRPPPPPIPST,488

# Molecular target: SpAbp1-D1
# Test: as above
# Description: as §1
row,Binder,SPOT peptide array binding signal intensity
1,VRTRRRPPPPPIPST,13.5

# Molecular target: SpBbc1
# Test: as above
# Description: as §1
row,Binder,SPOT peptide array binding signal intensity
1,VRTRRRPPPPPIPST,77.2

# Molecular target: SpBzz1-D1
# Test: as above
# Description: as §1
row,Binder,SPOT peptide array binding signal intensity
1,VRTRRRPPPPPIPST,2830

# Molecular target: SpBzz1-D2
# Test: as above
# Description: as §1
row,Binder,SPOT peptide array binding signal intensity
1,VRTRRRPPPPPIPST,430

# Molecular target: SpCyk3
# Test: as above
# Description: as §1
row,Binder,SPOT peptide array binding signal intensity
1,VRTRRRPPPPPIPST,2

# Molecular target: SpHof1
# Test: as above
# Description: as §1
row,Binder,SPOT peptide array binding signal intensity
1,VRTRRRPPPPPIPST,248

# Molecular target: SpHof1-2
# Test: as above
# Description: as §1
row,Binder,SPOT peptide array binding signal intensity
1,VRTRRRPPPPPIPST,73

# Molecular target: SpHof1-3
# Test: as above
# Description: as §1
row,Binder,SPOT peptide array binding signal intensity
1,VRTRRRPPPPPIPST,88.2

# Molecular target: SpHse1
# Test: as above
# Description: as §1
row,Binder,SPOT peptide array binding signal intensity
1,VRTRRRPPPPPIPST,42.8

# Molecular target: SpLsb1
# Test: as above
# Description: as §1
row,Binder,SPOT peptide array binding signal intensity
1,VRTRRRPPPPPIPST,63.5

# Molecular target: SpLsb4
# Test: as above
# Description: as §1
row,Binder,SPOT peptide array binding signal intensity
1,VRTRRRPPPPPIPST,1370

# Molecular target: SpMyo1
# Test: as above
# Description: as §1
row,Binder,SPOT peptide array binding signal intensity
1,VRTRRRPPPPPIPST,1460

# Molecular target: SpNbp2
# Test: as above
# Description: as §1
row,Binder,SPOT peptide array binding signal intensity
1,VRTRRRPPPPPIPST,≤ 0

# Molecular target: SpPex13
# Test: as above
# Description: as §1
row,Binder,SPOT peptide array binding signal intensity
1,VRTRRRPPPPPIPST,30

# Molecular target: SpRvs167
# Test: as above
# Description: as §1
row,Binder,SPOT peptide array binding signal intensity
1,VRTRRRPPPPPIPST,265

# Molecular target: SpSla1-D1-D2
# Test: as above
# Description: as §1
row,Binder,SPOT peptide array binding signal intensity
1,VRTRRRPPPPPIPST,520

# Molecular target: SpSla1-D3
# Test: as above
# Description: as §1
row,Binder,SPOT peptide array binding signal intensity
1,VRTRRRPPPPPIPST,1

# From the supplement of paper PMC4466140
